# PubChem BioAssay (EPA / NIEHS)
# Results filed as inconclusive are left out. Activity calls are given as the source filed them. Rule for the calls: active = hit-call score of the fitted dose curve at least 0.9, where 1 is the maximum; inconclusive = response in the unintended direction; inactive = score below 0.9.
# System: frog Estrogen Receptor (ESR2), gene 100174814
# Assay: ATG_frER2_XSP1: Attagene TRANS-FACTORIAL Multi-Species (XSP1) HepG2 Assay for frog Estrogen Receptor (ESR2) (AID 2283774)
# Summary of the method: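 HepG2 cells transiently transfected with GAL4-UAS multiplexed reporter units expressing chimeric NR-Gal4 proteins; reporter mRNA measured 24 h after dosing by RT-PCR, FAM labeling, HpaI digestion and capillary electrophoresis. Gain-of-signal relative to DMSO; 3 nM 6-alpha-fluorotestosterone present.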
row,SMILES,AC50
1,CCC[CH2][Sn]([Cl])([CH2]CCC)[CH2]CCC,0.528 µM (active)
2,CCCCOC(=O)c1ccccc1C(=O)OCc1ccccc1,9.27 µM (active)
3,Clc1ccc(C(c2ccc(Cl)cc2)C(Cl)(Cl)Cl)cc1,4.09 µM (active)
4,CCCCCOC(=O)c1ccccc1C(=O)OCCCCC,27.3 µM (active)
5,Clc1ccc(C(c2ccc(Cl)cc2)C(Cl)Cl)cc1,6.82 µM (active)

# System: not listed separately
# Assay: ACEA_AR_agonist_AUC_viability: ACEA Biosciences xCELLigence Real-Time Cell Analysis on Androgen Receptor Agonism for Viability (AID 2283775);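 for AC50: viability read 80 hours after compound addition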
# Summary of the method: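 Real-time impedance tracking of 22Rv1 growth, readings every 5 min for 5 h then hourly; area-under-curve viability endpoint at 80 hours, relative to DMSO. Compounds at eight concentrations, 1:4 steps, top 100 uM, n = 2.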
SMILES,outcome,AC50
ClCCOCCCl,inactive,–
[Cl-].[Cl-].[Hg+2],–,4.59 µM (active)
CC(C)N(Cc1ccccc1)C(=O)C(C)(C)C,inactive,–
Nc1ccc(N=Nc2ccccc2)cc1,–,50 µM (active)
CCC[CH2][Sn]([Cl])([CH2]CCC)[CH2]CCC,–,0.567 µM (active)
CO[C@@H]1[C@H](OC(=O)NC(=O)CCl)CC[C@]2(CO2)[C@H]1[C@@]1(C)O[C@@H]1CC=C(C)C,–,0.00152 µM (active)
Cc1cc(N=Nc2ccccc2C)ccc1N,–,66.1 µM (active)
COC(=O)Nc1nc2ccccc2[nH]1,–,50 µM (active)
CCC(C)c1ccc(O)cc1 (configuration not stated),–,50 µM (active)
O=[N+]([O-])c1ccc(Oc2ccc(Cl)cc2Cl)cc1,–,84.9 µM (active)
CCCCOC(=O)c1ccccc1C(=O)OCc1ccccc1,–,50 µM (active)
Clc1ccc(C(c2ccc(Cl)cc2)C(Cl)(Cl)Cl)cc1,–,8.63 µM (active)
Cc1ccc(N)cc1,inactive,–
C=CCc1ccc2c(c1)OCO2,inactive,–
CCCCCOC(=O)c1ccccc1C(=O)OCCCCC,–,30 µM (active)
CCC12COCN1COC2,inactive,–
Oc1ccc2ccc3cccc4ccc1c2c34,–,83.3 µM (active)
O=[N+]([O-])C(Br)(CO)CO,–,29.5 µM (active)
O=C(Nc1ccccc1)c1ccccc1I,inactive,–
CN(C)c1ccccc1,inactive,–
Nc1ccc(Cc2ccc(N)cc2)cc1,inactive,–
CN(C)c1ccc(C(=O)c2ccc(N(C)C)cc2)cc1,–,9.27 µM (active)
Nc1cc(Cl)cc(C(=O)O)c1Cl,inactive,–
Clc1ccc(C(c2ccc(Cl)cc2)C(Cl)Cl)cc1,–,21.3 µM (active)
CN(C)C(=O)Nc1ccc(Cl)cc1,inactive,–
N#CC(Br)(Br)C(N)=O,inactive,–
CCOC(=O)[C@]1(c2ccccc2)Oc2ccccc2[C@@H]1N,–,69.4 µM (active)
Cc1ccc(N=C=O)cc1N=C=O,–,25.1 µM (active)

# System: not listed separately
# Assay: ACEA_AR_antagonist_AUC_viability: ACEA Biosciences xCELLigence Real-Time Cell Analysis on Androgen Receptor Antagonism for Viability (AID 2283776);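 note: 22Rv1 human prostate cancer cells growing on impedance electrode plates; hits lower the growth signal relative to DMSO meaning cytotoxicity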
# Summary of the method: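 Viability endpoint from label-free cell-index monitoring: 22Rv1 cultures treated with an eight-point 1:4 dilution series starting at 100 uM final, AUC at 80 h fitted against DMSO.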
SMILES,AC50,outcome
[Cl-].[Cl-].[Hg+2],5.66 µM (active),–
CC(C)N(Cc1ccccc1)C(=O)C(C)(C)C,–,inactive
Nc1ccc(N=Nc2ccccc2)cc1,–,inactive
CCC[CH2][Sn]([Cl])([CH2]CCC)[CH2]CCC,0.631 µM (active),–
CO[C@@H]1[C@H](OC(=O)NC(=O)CCl)CC[C@]2(CO2)[C@H]1[C@@]1(C)O[C@@H]1CC=C(C)C,3.27 µM (active),–
Cc1cc(N=Nc2ccccc2C)ccc1N,42.2 µM (active),–
COC(=O)Nc1nc2ccccc2[nH]1,17 µM (active),–
CCC(C)c1ccc(O)cc1 (configuration not stated),61.6 µM (active),–
O=[N+]([O-])c1ccc(Oc2ccc(Cl)cc2Cl)cc1,31.2 µM (active),–
CCCCOC(=O)c1ccccc1C(=O)OCc1ccccc1,24.7 µM (active),–
Clc1ccc(C(c2ccc(Cl)cc2)C(Cl)(Cl)Cl)cc1,–,inactive
Cc1cccc(N)c1N,–,inactive
Cc1ccc(N)cc1,–,inactive
C=CCc1ccc2c(c1)OCO2,–,inactive
CCCCCOC(=O)c1ccccc1C(=O)OCCCCC,67.9 µM (active),–
Cc1ccc(N)c(N)c1,50 µM (active),–
CCCCC(CC)COC(=O)c1ccc(C(=O)OCC(CC)CCCC)c(C(=O)OCC(CC)CCCC)c1 (configuration not stated),–,inactive

SMILES,AC50,outcome
CCC12COCN1COC2,–,inactive
Oc1ccc2ccc3cccc4ccc1c2c34,74.6 µM (active),–
O=[N+]([O-])C(Br)(CO)CO,39 µM (active),–
O=C(Nc1ccccc1)c1ccccc1I,–,inactive
CN(C)c1ccccc1,–,inactive
Nc1ccc(Cc2ccc(N)cc2)cc1,28.1 µM (active),–
CN(C)c1ccc(C(=O)c2ccc(N(C)C)cc2)cc1,9.62 µM (active),–
Nc1ccc(Cl)cc1N,50 µM (active),–
Nc1cc(Cl)cc(C(=O)O)c1Cl,–,inactive
Clc1ccc(Cl)c(Cl)c1,–,inactive
Clc1ccc(C(c2ccc(Cl)cc2)C(Cl)Cl)cc1,18.1 µM (active),–
CN(C)C(=O)Nc1ccc(Cl)cc1,50 µM (active),–
N#CC(Br)(Br)C(N)=O,–,inactive
CCOC(=O)[C@]1(c2ccccc2)Oc2ccccc2[C@@H]1N,65 µM (active),–
Cc1ccc(N=C=O)cc1N=C=O,24 µM (active),–
C[C@]12C=CC3=C4CCC(=O)C=C4CC[C@H]3[C@@H]1CC[C@@H]2O,–,inactive

# System: frog Estrogen Receptor (ESR1), gene 398734
# Assay: ATG_frER1_XSP1: Attagene TRANS-FACTORIAL Multi-Species (XSP1) HepG2 Assay for frog Estrogen Receptor (ESR1) (AID 2283777)
# Summary of the method: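 Read-out: fluorescent reporter mRNA via RT-PCR, HpaI digestion and capillary electrophoresis, after 24 h chemical exposure of transiently transfected human HepG2 cells expressing exogenous NR-Gal4 chimeras. DMSO served as baseline for positive-direction fitting.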
SMILES,outcome,AC50
CCC[CH2][Sn]([Cl])([CH2]CCC)[CH2]CCC,inactive,–
CCCCOC(=O)c1ccccc1C(=O)OCc1ccccc1,–,7.32 µM (active)
Clc1ccc(C(c2ccc(Cl)cc2)C(Cl)(Cl)Cl)cc1,–,1.31 µM (active)
CCCCCOC(=O)c1ccccc1C(=O)OCCCCC,inactive,–
Clc1ccc(C(c2ccc(Cl)cc2)C(Cl)Cl)cc1,–,8.6 µM (active)
C[C@]12C=CC3=C4CCC(=O)C=C4CC[C@H]3[C@@H]1CC[C@@H]2O,inactive,–
